# Test results taken from PubChem BioAssay AID1259417 (TB Discovery Research, Infectious Disease Research Institute, 2018).
# Hit rate of the full screen: of about 1,100 compounds, about 760 (69%) were called active. The rule behind the calls is not given here. So high a share suggests a set chosen from earlier hits. Some of the results follow.
# Assay: M. tuberculosis growth inhibition, HTS (AID 1259417);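 note: bacteria grown with compound for 5 days at 37 °C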
# Conditions: stronger effect = higher value, concentration not given here
# [1] = M. tuberculosis DsRed fluorescence growth inhibition
# [2] = M. tuberculosis growth inhibition
Compound,inhibition [1],inhibition [2]
Cc1ccc(-c2csc3ncn(C(C)C(=O)OC4CCCCC4)c(=O)c23)cc1C (stereo unspecified),-0.545% (inactive),-11%
CCOC(=O)COc1cccc(C=C2Oc3cc(OC)ccc3C2=O)c1,31.7% (active),54%
COC(=O)C(CC(C)C)NC(=O)/C=C/c1ccc(Cl)cc1 (stereo unspecified),53.1% (active),45.8%
CCOC(=O)COc1cc(OCC(=O)OCC)c2c(=O)cc(-c3ccccc3)oc2c1,63.7% (active),71.2%
Clc1ccc(OCCCn2ccnc2)cc1Cl,98.6% (active),99.3%
COc1ccccc1-c1coc2cc(OCC(=O)OCc3ccccc3)ccc2c1=O,36.9% (active),64.7%
Cc1ccc(NC(=O)N2CCC(c3nc4c(nnn4Cc4cccc(Cl)c4)c(=O)[nH]3)CC2)cc1,97.3% (active),99.6%
Cc1scc(C(=O)NCc2ccco2)c1-c1ccccc1,2.71% (inactive),6.55%
CC12CC3CC(C)(C1)CC(C(=O)Nc1nc4ccccc4s1)(C3)C2,98.3% (active),97.6%
Cc1ccc(S(=O)(=O)Nc2ccc(NC(=O)Nc3cccc(C(F)(F)F)c3)cc2)cc1,1.5% (inactive),-12.5%
NC(=O)c1c(NC(=O)c2ccc(COc3ccccc3Cl)cc2)sc2c1CCCC2,-7.68% (inactive),-40%
COc1ccc(C(=O)CCN2CCCC(C)C2)cc1 (stereo unspecified),13.2% (inactive),13.2%
O=C1N(Cc2ccccc2Cl)c2ccc(Br)cc2C1(O)c1c[nH]c2ccccc12 (stereo unspecified),10.6% (inactive),-0.98%
O=C(c1ccco1)N(CCCn1ccnc1)c1nc2c(F)cc(F)cc2s1,97.5% (active),98.1%
CCc1nc2ccccc2n1CC(O)COc1ccc(I)cc1 (stereo unspecified),99.5% (active),100%
CCOC(=O)CSc1nc(N)c(C#N)c(CC(C)C)c1C#N,-5.9% (inactive),-4.83%
O=C(Nc1ccc(Cl)c(C(F)(F)F)c1)c1csc2c1CCCC2,1.18% (inactive),-27.8%
O=C(C=Cc1cccc(C(F)(F)F)c1)Nc1cccc(Br)c1,9.1% (inactive),9.88%
Cc1cccc2sc(NC(=O)c3ccc(C(C)(C)C)cc3)nc12,12.6% (inactive),14.7%
Cc1ccc(C(C)C)cc1OCCCCn1ccnc1,100% (active),99.6%

Compound,inhibition [1],inhibition [2]
CCOC(=O)COc1ccc(-c2ccc(C)cc2)cc1,24.3% (active),81.2%
CC(NS(=O)(=O)c1cccc(Cl)c1)C(=O)Nc1ccc(Br)cc1F (stereo unspecified),11.5% (inactive),13.5%
O=C(OCc1nnc(-c2ccccc2)o1)c1cc(-c2cccs2)nc2ccccc12,83.3% (active),100%
COC(=O)CSc1nnc(-c2ccc(OC)cc2OC)o1,85.8% (active),94.2%
Cc1ccc2nsnc2c1S(=O)(=O)Nc1cccc2cccnc12,100% (active),99.4%
COc1cccc(N2CCN(Cc3nc(N)nc(Nc4ccc(C)c(C)c4)n3)CC2)c1,29.6% (active),48.8%
O=C(Nc1nnc(-c2ccc(Cl)cc2)o1)c1ccc([N+](=O)[O-])o1,98.3% (active),98.8%
O=C(NC(=S)N1CCc2ccccc21)c1ccccc1,20.8% (inactive),20.4%
Cc1ccc(C(C)C)c(OCCCCn2ccnc2)c1,98.9% (active),100%
COc1ccc(NC(=O)c2c(NC(=O)c3ccc([N+](=O)[O-])o3)sc3c2CCC3)cc1,96.5% (active),96.2%
CCN(CC)c1ccc(/C=C(/C#N)c2nc3ccccc3[nH]2)c(OC(C)C)c1,22.6% (active),47%
CCOC(=O)COc1ccc(S(=O)(=O)Nc2ccc(C)c(C)c2)cc1,-1.13% (inactive),22%
CCOc1cc(CNCc2ccccc2OCc2ccccc2)cc(Cl)c1OCC,9.66% (inactive),-13.6%
COC(=O)COc1ccc(NC(=O)c2ccccc2Br)cc1,76.3% (active),91.1%
c1ccc2sc(NC3=NCN(Cc4ccc5c(c4)OCO5)CN3)nc2c1,17.9% (active),69.1%
O=C(CSc1nc2ccccc2c(=O)[nH]1)NCc1ccccc1,101% (active),100%
CC(Sc1nnc(N)s1)C(=O)Nc1nc2c(s1)CCCC2 (stereo unspecified),18.7% (inactive),26%
O=C(Nc1ncnc2sc3c(c12)CCCC3)c1ccc(F)cc1,26.6% (active),61.8%
CCc1cc(C(=O)OC)c(NC(=S)NCc2ccc(Cl)c(Cl)c2)s1,96.8% (active),88.4%
CC(C)(C)c1ccc(C(=O)Nc2cccc(NC(=O)c3cccs3)c2)cc1,0.571% (inactive),22.7%

Compound,inhibition [1],inhibition [2]
O=C(Nc1ccn(Cc2ccc(Cl)cc2)n1)c1ccc2c(c1)OCO2,100% (active),99.3%
O=C(CSc1nnc(CNc2cccc(Cl)c2)o1)OC1CCCCC1,68.9% (active),81.6%
Cc1ccc(Cl)cc1N1CCN(CC(O)COc2ccc(C(=O)c3ccccc3)cc2)CC1 (stereo unspecified),16.7% (inactive),1.47%
CCc1c(C)sc(NC(=O)c2ccc(Br)cc2)c1C(N)=O,4.19% (inactive),7.97%
CCOC(=O)COc1ccc2c(c1)c(C(=O)OCC)c(C)n2CC,51.2% (active),69.6%
Cc1ccc(S(=O)(=O)NC(=O)Oc2cccc3cccnc23)cc1,-0.272% (inactive),-10.4%
Cc1ccc(-c2csc(-c3ccc(O)cc3)n2)cc1,3.54% (inactive),28.7%
CC(C)(C)c1ccc(C(=O)Nc2sc3c(c2C(=O)NCC2CCCO2)CCCC3)cc1 (stereo unspecified),12.8% (inactive),-13.4%
COCCNS(=O)(=O)c1ccc(-c2ccc(C)cc2)cc1,98.6% (active),98.3%
CCCC(=O)OCCNc1cc(SCc2ccco2)c2nonc2c1[N+](=O)[O-],22% (inactive),21%
CC(=NNc1nc(=O)[nH]nc1C)c1ccccc1O,98.6% (active),98.8%
COc1cc(CNC23CC4CC(CC(C4)C2)C3)ccc1OCc1ccccc1,99.4% (active),96.2%
COC(=O)CSc1ccc2c(N)c(C(=O)OC)sc2c1,43.5% (active),77.1%
Cc1ccc(Cc2ccc(C(=O)Nc3ccc(C)c(C)c3)o2)cc1,99.7% (active),99.7%
N#Cc1cc2c(ccc3ccccc32)oc1=O,17.3% (active),55.9%
CCOC(=O)c1ccc(NC(=O)CSc2nnc(-c3ccc(OC)cc3)o2)cc1,18.2% (active),56.7%
CCOC(=O)COc1ccc2c(=O)c(Oc3cnn(-c4ccccc4)c3)c(C)oc2c1,79% (active),94.4%
O=C(CCc1ccccc1)Nc1nnc(-c2ccc(Cl)s2)o1,10% (inactive),26.7%
